39 compounds from ChEMBL document CHEMBL1157539, “Thousands of chemical starting points for antimalarial lead identification” (Nature, 2010) can be followed below.

Usually Inhibition stands for the change of the read-out against control, counted positive when it falls.

Values joined by “and” are separate entries in the source; they are usually repeats but may differ in a detail not shown here. Equal values may be shown once.

One test concerns Plasmodium falciparum. The test can be described thus: GSK_TCMDC: Inhibition of Plasmodium falciparum 3D7 in whole red blood cells, using parasite LDH activity as an index of growth. Test compounds present at 2uM. It is filed as functional.
`CCCCCCC(C)(C)c1cc(O)c2c(c1)OC(C)(C)c1ccncc1-2.Cl` yielded an Inhibition of 95%.
Regarding `O=C(C=Cc1ccc(F)c(Br)c1)N1CCC(CN2CCC(c3c[nH]c4ccccc34)CC2)CC1`, the Inhibition was 100%.
As to `O=C(/C=C/c1ccc(Cl)c(Cl)c1)N1CCC(CN2CCC(c3c[nH]c4cc(C(F)(F)F)ccc34)CC2)CC1`, the Inhibition came to 99%.
`Cc1ccc(CC(C)NCC(O)c2cccc(C(F)(F)F)c2)cc1.Cl` (stereo not drawn) yielded an Inhibition of 99%.
`CC(C)CNCc1cccc(-c2cccc(CN(C(=O)c3cccs3)C3CCN(Cc4ccccc4)CC3)c2)c1.O=C(O)C(F)(F)F`: the Inhibition stood at 90%.
The compound `CC[C@@]1(O)C(=O)OCc2c1cc1n(c2=O)Cc2c-1nc1cc3c(cc1c2CN1CCOCC1)OCO3.O=C(O)C(F)(F)F` displayed an Inhibition of 89%.
As for `CC(Cc1ccc(OCc2ccc(CCN(C)C)cc2)cc1)NCCc1cccc(Cl)c1` (stereo not drawn), the Inhibition is recorded as 100%.
Take `C=CCOc1ccccc1CNCC(O)c1cccc(C(F)(F)F)c1` (stereo not drawn): the Inhibition amounted to 99%.
Consider `Br.COC(=O)c1ccc(CC(C)NCC(O)c2cccc(OC(F)(F)F)c2)cc1` (stereo not drawn), for which the Inhibition was determined as 98%.
`O=C(NC1CCC(CN2CCC(c3c[nH]c4ccccc34)CC2)CC1)NC12CC3CC(CC(C3)C1)C2` (stereo not drawn) had an Inhibition of 96%.
As for `Cl.N#Cc1c(F)cc(N2CCC(NCC[C@H](N)Cc3ccc(F)c(F)c3)CC2)cc1F`, the Inhibition was found to be 100%.
`O=C(O)C(F)(F)F.OC1(CNCc2ccccc2)CCN(CCc2c[nH]c3ccc(F)cc23)CC1` showed an Inhibition of 100%.
In turn, `COc1ccc(CC(C)NCC(O)c2cccc(Cl)c2F)cc1` (stereo not drawn) gave an Inhibition of 88%.
Compound `CNC(=O)c1ccc2[nH]cc(C3CCN(CC4CCC(NC(=O)/C=C/c5ccc(Cl)c(Cl)c5)CC4)CC3)c2c1` (stereo not drawn) yielded an Inhibition of 100%.
Compound `O=C(CCC(=O)c1ccc2c3c(cccc13)CC2)NC1CCC(CN2CCC(c3c[nH]c4ccccc34)CC2)CC1` (stereo not drawn) returned an Inhibition of 96%.
On the same count and under the same terms, the figure for `CC(C)(C)c1ccc(Cn2nc(C(=O)N3CCN(C(=O)C4CCCO4)CC3)c3ccccc32)cc1` (stereo not drawn) is 90%.
Same read-out and setting: the figure for `CC(Cc1ccc(OCc2ccccc2)cc1)NCC(O)c1cccc(Cl)c1` (stereo not drawn) is 99%; for `O=C(/C=C/c1ccc2ccccc2c1)NC1CCC(CN2CCC(c3c[nH]c4ccccc34)CC2)CC1` (stereo not drawn) it is 100%.
The same measure, in the same setting: the figure for `CN1CC=C(c2c[nH]c3ccc(OC(=O)c4ccccc4)cc23)C1` is 96%.
In the case of `CO/C=C(/C(=O)OC)c1ccccc1Oc1cc(Oc2ccccc2C#N)ncn1` [AZOXYSTROBIN], the Inhibition is on record as 98%.
Turning to `CC[C@H]1CN2CC[C@H]1C[C@H]2[C@H](O)c1cc(-c2ccc(F)cc2)nc2ccc(OC)cc12.Cl`, the Inhibition turned out to be 99%.
`Cc1[nH]c2cc(Cl)ccc2c1C1=CCN(CCN2CCOc3c(Br)cccc3C2=O)CC1.Cl`: the Inhibition is listed as 90%.
On the same count and under the same terms, the figure for `Cc1[nH]c2ccccc2c1C1=CCN(CCN2CCOc3c(Br)cccc3C2=O)CC1` is 97%; for `CCOc1ccc(-c2nc3cc(-c4nc5cc(N6CCN(C)CC6)ccc5[nH]4)ccc3[nH]2)cc1.Cl.O` it is 100%; for `Cc1cc(CN2CCN(CCOC(c3ccccc3)c3ccccc3)CC2)ccc1O` it is 97%.
The same measure, in the same setting: in the case of `CCOC(=O)c1c(C)n(C2CCCCC2)c2cc(Br)c(O)cc12` it was 98%.
As for `Cn1c(C2CC3CCC(C2)N3CC2CCC(NC(=O)/C=C/c3ccc(Cl)c(Cl)c3)CC2)nc2ccccc21` (stereo not drawn), the Inhibition came out at 100%.
The compound `O=C(/C=C/c1ccc(Cl)c(Cl)c1)NC1CCC(CN2CCC(c3c[nH]c4ccccc34)C(O)C2)CC1` (stereo not drawn) returned an Inhibition of 100%.
On to `COc1ccc(C=CC(=O)NC2CCC(CN3CCC(c4c[nH]c5ccccc45)CC3)CC2)cc1` (stereo not drawn), for which the Inhibition is given as 100%.
On the same count and under the same terms, the figure for `CN1C2CCC1c1cc(NC(=O)c3cc(-c4ccc(Cl)cc4)cs3)ccc12.O=C(O)C(F)(F)F` (stereo not drawn) is 90%; for `CCCCCCC(C)c1cc(O)c2c(c1)OC(C)(C)c1ccncc1-2.Cl` (stereo not drawn) it is 100%; for `O=C(NC1CCC(CN2CCC(c3c[nH]c4ccccc34)CC2)CC1)c1cc(-c2ccccc2)c(C(F)(F)F)s1` (stereo not drawn) it is 100%.
Still for that read-out and setting: in the case of `Br.CNCCc1c(O)ccc2ccccc12` it was 94%.
Compound `COc1cccc(C2(NC[C@@H](O)[C@H](Cc3ccccc3)NC(=O)c3ccccc3)CCCCC2)c1` yielded an Inhibition of 97%.
Turning to `CC[C@H]1CN2CC[C@H]1C[C@H]2[C@H](O)c1cc(Cl)nc2ccc(OC)cc12`, the Inhibition was found to be 100%.
`COC(=O)c1ccc(CC(C)NCC(O)c2cccc(C(F)(F)F)c2)cc1.Cl` (stereo not drawn) had an Inhibition of 97%.
Turning to `Cc1[nH]c2ccc([N+](=O)[O-])cc2c1C1=CCN(C)CC1`, the Inhibition was found to be 86%.
On to `O=C(C=Cc1ccc(-c2ccccc2)cc1)NC1CCC(CN2CCC(c3c[nH]c4ccccc34)CC2)CC1` (stereo not drawn), for which the Inhibition is 100%.
Compound `COC(=O)c1ccc(CC(C)NCC(O)c2cccc(C(F)(F)F)c2)c(OC)c1` (stereo not drawn) gave an Inhibition of 100%.

The test system of another test is Plasmodium falciparum. The test can be described thus: GSK_TCMDC: Inhibition of Plasmodium falciparum Dd2 in whole red blood cells, using parasite LDH activity as an index of growth. Test compounds present at 2uM. It is filed as functional.
In turn, `CCCCCCC(C)(C)c1cc(O)c2c(c1)OC(C)(C)c1ccncc1-2.Cl` showed an Inhibition of 99%.
As to `O=C(C=Cc1ccc(F)c(Br)c1)N1CCC(CN2CCC(c3c[nH]c4ccccc34)CC2)CC1`, the Inhibition was found to be 9%.
`O=C(/C=C/c1ccc(Cl)c(Cl)c1)N1CCC(CN2CCC(c3c[nH]c4cc(C(F)(F)F)ccc34)CC2)CC1` had an Inhibition of 38%.
The same measure, in the same setting: in the case of `Cc1ccc(CC(C)NCC(O)c2cccc(C(F)(F)F)c2)cc1.Cl` (stereo not drawn) it was 97%; in that of `CC(C)CNCc1cccc(-c2cccc(CN(C(=O)c3cccs3)C3CCN(Cc4ccccc4)CC3)c2)c1.O=C(O)C(F)(F)F`, 36%; in that of `CC[C@@]1(O)C(=O)OCc2c1cc1n(c2=O)Cc2c-1nc1cc3c(cc1c2CN1CCOCC1)OCO3.O=C(O)C(F)(F)F`, 80%.
In turn, `CC(Cc1ccc(OCc2ccc(CCN(C)C)cc2)cc1)NCCc1cccc(Cl)c1` (stereo not drawn) had an Inhibition of 78%.
On to `C=CCOc1ccccc1CNCC(O)c1cccc(C(F)(F)F)c1` (stereo not drawn), for which the Inhibition was found to be 98%.
`Br.COC(=O)c1ccc(CC(C)NCC(O)c2cccc(OC(F)(F)F)c2)cc1` (stereo not drawn) gave an Inhibition of 67%.
`O=C(NC1CCC(CN2CCC(c3c[nH]c4ccccc34)CC2)CC1)NC12CC3CC(CC(C3)C1)C2` (stereo not drawn) gave an Inhibition of 46%.
`Cl.N#Cc1c(F)cc(N2CCC(NCC[C@H](N)Cc3ccc(F)c(F)c3)CC2)cc1F`: the Inhibition is listed as 26%.
On to `O=C(O)C(F)(F)F.OC1(CNCc2ccccc2)CCN(CCc2c[nH]c3ccc(F)cc23)CC1`, for which the Inhibition worked out at 4%.
The compound `COc1ccc(CC(C)NCC(O)c2cccc(Cl)c2F)cc1` (stereo not drawn) showed an Inhibition of 59%.
In the case of `CNC(=O)c1ccc2[nH]cc(C3CCN(CC4CCC(NC(=O)/C=C/c5ccc(Cl)c(Cl)c5)CC4)CC3)c2c1` (stereo not drawn), the Inhibition was found to be 90%.
On the same count and under the same terms, in the case of `O=C(CCC(=O)c1ccc2c3c(cccc13)CC2)NC1CCC(CN2CCC(c3c[nH]c4ccccc34)CC2)CC1` (stereo not drawn) it was 13%; in that of `CC(C)(C)c1ccc(Cn2nc(C(=O)N3CCN(C(=O)C4CCCO4)CC3)c3ccccc32)cc1` (stereo not drawn), 83%.
As for `CC(Cc1ccc(OCc2ccccc2)cc1)NCC(O)c1cccc(Cl)c1` (stereo not drawn), the Inhibition is 99%.
Same read-out and setting: the figure for `O=C(/C=C/c1ccc2ccccc2c1)NC1CCC(CN2CCC(c3c[nH]c4ccccc34)CC2)CC1` (stereo not drawn) is 88%.
With `CN1CC=C(c2c[nH]c3ccc(OC(=O)c4ccccc4)cc23)C1`, the Inhibition is listed as 97%.
With `CO/C=C(/C(=O)OC)c1ccccc1Oc1cc(Oc2ccccc2C#N)ncn1` [AZOXYSTROBIN], the Inhibition is 98%.
As for `CC[C@H]1CN2CC[C@H]1C[C@H]2[C@H](O)c1cc(-c2ccc(F)cc2)nc2ccc(OC)cc12.Cl`, the Inhibition was determined as 98%.
With `Cc1[nH]c2cc(Cl)ccc2c1C1=CCN(CCN2CCOc3c(Br)cccc3C2=O)CC1.Cl`, the Inhibition stood at 58%.
Take `Cc1[nH]c2ccccc2c1C1=CCN(CCN2CCOc3c(Br)cccc3C2=O)CC1`: the Inhibition turned out to be 76%.
Still for that read-out and setting: the figure for `CCOc1ccc(-c2nc3cc(-c4nc5cc(N6CCN(C)CC6)ccc5[nH]4)ccc3[nH]2)cc1.Cl.O` is 99%; for `Cc1cc(CN2CCN(CCOC(c3ccccc3)c3ccccc3)CC2)ccc1O` it is 96%.
On the same count and under the same terms, the figure for `CCOC(=O)c1c(C)n(C2CCCCC2)c2cc(Br)c(O)cc12` is 71%; for `Cn1c(C2CC3CCC(C2)N3CC2CCC(NC(=O)/C=C/c3ccc(Cl)c(Cl)c3)CC2)nc2ccccc21` (stereo not drawn) it is 51%; for `O=C(/C=C/c1ccc(Cl)c(Cl)c1)NC1CCC(CN2CCC(c3c[nH]c4ccccc34)C(O)C2)CC1` (stereo not drawn) it is 87%.
Take `COc1ccc(C=CC(=O)NC2CCC(CN3CCC(c4c[nH]c5ccccc45)CC3)CC2)cc1` (stereo not drawn): the Inhibition is 61% and 60%.
Consider `CN1C2CCC1c1cc(NC(=O)c3cc(-c4ccc(Cl)cc4)cs3)ccc12.O=C(O)C(F)(F)F` (stereo not drawn), for which the Inhibition turned out to be 35%.
As for `CCCCCCC(C)c1cc(O)c2c(c1)OC(C)(C)c1ccncc1-2.Cl` (stereo not drawn), the Inhibition came to 61%.
Consider `O=C(NC1CCC(CN2CCC(c3c[nH]c4ccccc34)CC2)CC1)c1cc(-c2ccccc2)c(C(F)(F)F)s1` (stereo not drawn), for which the Inhibition was 100%.
In turn, `Br.CNCCc1c(O)ccc2ccccc12` showed an Inhibition of 0%.
Same read-out and setting: in the case of `COc1cccc(C2(NC[C@@H](O)[C@H](Cc3ccccc3)NC(=O)c3ccccc3)CCCCC2)c1` it was 67%.
`CC[C@H]1CN2CC[C@H]1C[C@H]2[C@H](O)c1cc(Cl)nc2ccc(OC)cc12` returned an Inhibition of 92%.
The compound `COC(=O)c1ccc(CC(C)NCC(O)c2cccc(C(F)(F)F)c2)cc1.Cl` (stereo not drawn) gave an Inhibition of 87%.
In turn, `Cc1[nH]c2ccc([N+](=O)[O-])cc2c1C1=CCN(C)CC1` registered an Inhibition of 68%.
Turning to `O=C(C=Cc1ccc(-c2ccccc2)cc1)NC1CCC(CN2CCC(c3c[nH]c4ccccc34)CC2)CC1` (stereo not drawn), the Inhibition is 85% and 98%.
The compound `COC(=O)c1ccc(CC(C)NCC(O)c2cccc(C(F)(F)F)c2)c(OC)c1` (stereo not drawn) yielded an Inhibition of 98%.
